Test results reported in PubChem BioAssay (Tox21).
Results filed as inconclusive are left out. Calls of active or inactive are those of the source. Unless noted, calls follow the shape of the full dose curve.

Legend:
[1] = qHTS assay to identify small molecule agonists of the peroxisome proliferator-activated receptor delta (PPARd) signaling pathway - cell viability counter screen (AID 743211; active = well fitted curve in the direction sought with a large enough effect in the repeat runs; an effect the other way counts as inactive or inconclusive; also: % is scaled to controls: 0 for no effect and ±100 for the full control effect; nearly all actives have a fitted effect of over 55% in size)
How it was run: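 PPARd-bla HEK293H cells (3000/well) were pre-incubated 5 h at 37 C, then exposed to compound for 17 h at 37 C. After 2 h with LiveBLAzer substrate, CellTiter-Glo was added to the same wells; luminescence read after 30 min at room temperature.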

[2] = molecular target: Peroxisome proliferator-activated receptor delta (Homo sapiens) (UniProt Q03181); experiment: qHTS assay to identify small molecule agonists of the peroxisome proliferator-activated receptor delta (PPARd) signaling pathway (AID 743212); also: % is scaled to controls: 0 for no effect and ±100 for the full control effect
Sequence of Peroxisome proliferator-activated receptor delta (Homo sapiens) (Q03181 whole entry, looked up): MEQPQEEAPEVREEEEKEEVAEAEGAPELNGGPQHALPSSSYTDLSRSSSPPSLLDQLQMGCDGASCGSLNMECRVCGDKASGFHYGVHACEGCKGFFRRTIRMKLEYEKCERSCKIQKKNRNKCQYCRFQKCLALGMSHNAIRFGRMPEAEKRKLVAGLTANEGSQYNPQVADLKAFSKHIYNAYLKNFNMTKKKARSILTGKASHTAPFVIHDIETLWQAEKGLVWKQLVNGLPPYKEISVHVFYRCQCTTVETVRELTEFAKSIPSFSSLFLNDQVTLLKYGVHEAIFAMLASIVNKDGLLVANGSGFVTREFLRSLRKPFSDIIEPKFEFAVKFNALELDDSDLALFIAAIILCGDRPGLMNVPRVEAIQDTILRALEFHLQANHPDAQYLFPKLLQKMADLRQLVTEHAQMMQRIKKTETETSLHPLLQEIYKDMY
How it was run: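 HEK293H PPARd-bla cells; 5 h preincubation 37 C/5% CO2; compound (DMSO) 37 C; LiveBLAzer B/G FRET substrate 2 h RT; fluorescence intensity.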

[3] = qHTS assay to identify small molecule antagonists of the peroxisome proliferator-activated receptor delta (PPARd) signaling pathway - cell viability counter screen (AID 743213; active = well fitted curve in the direction sought with a large enough effect in the repeat runs; an effect the other way counts as inactive or inconclusive; also: % is scaled to controls: 0 for no effect and ±100 for the full control effect; nearly all actives have a fitted effect of over 50% in size)
How it was run: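 CellTiter-Glo was added to PPARd-bla HEK293H wells following 17 h compound treatment in the presence of 300 nM L165041. Luminescence was recorded after 30 min at room temperature.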

[4] = molecular target: Peroxisome proliferator-activated receptor delta (Homo sapiens) (UniProt Q03181); experiment: qHTS assay to identify small molecule antagonists of the peroxisome proliferator-activated receptor delta (PPARd) signaling pathway (AID 743215; active = well fitted inhibition curve with a large enough effect in the signal ratio in the repeat runs, not every such curve was filed as active; the % refers to the signal ratio;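 also: cells stimulated with agonist L165041 at 300 nM final during compound exposure; series mostly up to about 62 µM; % is scaled to controls: 0 for no effect and ±100 for the full control effect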)
How it was run: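 PPARd UAS-bla HEK293H cells were pre-incubated 5 h at 37 C, then given test compounds in DMSO plus agonist L165041 (300 nM final). After 17 h at 37 C, beta-lactamase FRET substrate was added; fluorescence read after 2 h at room temperature.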

[5] = molecular target: Bile acid receptor (Homo sapiens) (UniProt Q96RI1); experiment: qHTS assay to identify small molecule antagonists of the farnesoid-X-receptor (FXR) signaling pathway (AID 743217; active = well fitted inhibition curve with a large enough effect in the signal ratio in the repeat runs, not every such curve was filed as active; the % refers to the signal ratio; also: % is scaled to controls: 0 for no effect and ±100 for the full control effect)
Sequence of Bile acid receptor (Homo sapiens) (Q96RI1 whole entry, looked up): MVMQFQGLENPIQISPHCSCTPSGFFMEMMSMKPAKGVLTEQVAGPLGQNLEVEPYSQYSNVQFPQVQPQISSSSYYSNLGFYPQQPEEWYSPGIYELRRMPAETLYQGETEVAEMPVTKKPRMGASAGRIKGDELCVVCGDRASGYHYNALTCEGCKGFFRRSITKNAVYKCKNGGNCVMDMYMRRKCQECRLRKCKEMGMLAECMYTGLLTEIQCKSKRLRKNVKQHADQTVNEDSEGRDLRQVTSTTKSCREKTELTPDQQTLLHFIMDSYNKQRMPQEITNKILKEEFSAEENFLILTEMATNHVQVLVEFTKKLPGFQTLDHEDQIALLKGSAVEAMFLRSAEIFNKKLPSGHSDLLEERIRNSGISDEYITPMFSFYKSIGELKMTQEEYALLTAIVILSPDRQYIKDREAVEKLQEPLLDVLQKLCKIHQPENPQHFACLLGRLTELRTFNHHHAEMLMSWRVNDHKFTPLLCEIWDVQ
How it was run: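 FXR-UAS-bla HEK 293T cells pre-incubated 5 h at 37 °C, then exposed to compounds with chenodeoxycholic acid (50 uM final) for 16 h at 37 °C. Beta-lactamase reporter read by LiveBLAzer B/G FRET substrate fluorescence after 2 h at room temperature.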

[6] = molecular target: Bile acid receptor (Homo sapiens) (UniProt Q96RI1); experiment: qHTS assay to identify small molecule agonists of the farnesoid-X-receptor (FXR) signaling pathway (AID 743220; active = well fitted activation curve with a large enough effect in the signal ratio in the repeat runs, not every such curve was filed as active; the % refers to the signal ratio; also: % is scaled to controls: 0 for no effect and ±100 for the full control effect)
How it was run: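 Beta-lactamase reporter under UAS control in GeneBLAzer FXR HEK 293T cells (5000/well) measured with LiveBLAzer FRET substrate after 2 h at room temperature. Compound exposure lasted 16 h at 37C.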

[7] = qHTS assay to identify small molecule antagonists of the farnesoid-X-receptor (FXR) signaling pathway - cell viability counter screen (AID 743221; active = well fitted cell-killing curve with a large enough effect in the repeat runs, not every such curve was filed as active; also: % is scaled to controls: 0 for no effect and ±100 for the full control effect; nearly all actives have a fitted effect of over 50% in size)
How it was run: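 GeneBLAzer FXR-UAS-bla HEK 293T cells, compound plus chenodeoxycholic acid (50 uM final), 16 h at 37 C. CellTiter-Glo added to the same wells after the beta-lactamase read; luminescence read after 30 min at room temperature as viability.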

[8] = molecular target: Vitamin D3 receptor (Homo sapiens) (UniProt P11473); experiment: qHTS assay to identify small molecule agonists of the vitamin D receptor (VDR) signaling pathway (AID 743222); also: % is scaled to controls: 0 for no effect and ±100 for the full control effect
Sequence of Vitamin D3 receptor (Homo sapiens) (P11473 whole entry, looked up): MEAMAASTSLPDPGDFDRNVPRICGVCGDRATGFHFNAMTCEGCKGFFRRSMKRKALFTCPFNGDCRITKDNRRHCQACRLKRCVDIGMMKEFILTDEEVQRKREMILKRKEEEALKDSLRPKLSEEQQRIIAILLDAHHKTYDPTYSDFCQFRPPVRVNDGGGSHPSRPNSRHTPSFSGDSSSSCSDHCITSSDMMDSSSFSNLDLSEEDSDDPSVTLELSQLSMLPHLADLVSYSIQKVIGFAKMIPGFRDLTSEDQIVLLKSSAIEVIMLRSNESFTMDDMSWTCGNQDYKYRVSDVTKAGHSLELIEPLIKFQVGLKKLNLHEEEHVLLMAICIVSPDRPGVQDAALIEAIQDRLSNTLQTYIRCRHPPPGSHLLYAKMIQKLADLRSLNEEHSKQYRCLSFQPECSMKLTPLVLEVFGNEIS
How it was run: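 VDR-bla cells were plated 4 h at 37C/5% CO2, then exposed to compounds in DMSO for 16 h. After LiveBLAzer B/G FRET substrate addition and 2 h at room temperature, beta-lactamase reporter fluorescence was read.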

[9] = qHTS assay to identify small molecule agonists of the vitamin D receptor (VDR) signaling pathway - cell viability counter screen (AID 743224; active = well fitted curve in the direction sought with a large enough effect in the repeat runs; an effect the other way counts as inactive or inconclusive; also: series mostly up to about 63 µM; % is scaled to controls: 0 for no effect and ±100 for the full control effect; nearly all actives have a fitted effect of over 50% in size)
How it was run: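 VDR-bla cells were preincubated 4 h at 37C/5% CO2, then exposed to compounds for 16 h. After the 2 h room-temperature bla FRET read, CellTiter-Glo was added to the same wells and luminescence read after 30 min.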

[10] = qHTS assay to identify small molecule antagonists of the vitamin D receptor (VDR) signaling pathway - cell viability counter screen (AID 743225; active = well fitted curve in the direction sought with a large enough effect in the repeat runs; an effect the other way counts as inactive or inconclusive; also: % is scaled to controls: 0 for no effect and ±100 for the full control effect; nearly all actives have a fitted effect of over 50% in size)
How it was run: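 VDR-UAS-bla HEK 293T cells were plated and incubated 4 h at 37C, then dosed with compound plus 3 nM (final) 1-alpha,25-dihydroxyvitamin D3 for 16 h. After the 2 h beta-lactamase read, viability in the same wells was read as CellTiter-Glo luminescence after 30 min at room temperature.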

[11] = qHTS assay to identify small molecule agonists of the NFkB signaling pathway - cell viability counter screen (AID 1159515); also: series mostly up to about 61 µM; % is scaled to controls: 0 for no effect and ±100 for the full control effect; nearly all actives have a fitted effect of over 55% in size
How it was run: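 NFkB-bla ME-180 cells, 2,000/well, were plated overnight at 37 C, 5% CO2, then exposed to compounds in DMSO for 5 hr. After the bla FRET read, CellTiter-Glo was added to the same wells; luminescence was read after 30 min at room temperature.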

[12] = qHTS assay to identify small molecule agonists of the endoplasmic reticulum stress response signaling pathway (AID 1159516; active = well fitted activation curve with a large enough effect in the signal ratio in the repeat runs, not every such curve was filed as active; the % refers to the signal ratio; also: % is scaled to controls: 0 for no effect and ±100 for the full control effect)
How it was run: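 CellSensor ESRE-bla HeLa cells, carrying a beta-lactamase reporter driven by the ER stress response element, were plated overnight and exposed to compounds for 5 hr at 37 C. Reporter activity was read as FRET substrate fluorescence after 2 hr at room temperature.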

[13] = qHTS assay to identify small molecule agonists of the endoplasmic reticulum stress response signaling pathway - cell viability counter screen (AID 1159517)
How it was run: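 HeLa cells carrying an ESRE-driven beta-lactamase reporter receive compound for 5 hr at 37 C. Cell viability is then gauged with CellTiter-Glo by luminescence, 30 min at room temperature.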

[14] = qHTS assay to identify small molecule antagonists of the retinoid-related orphan receptor gamma (ROR-gamma) signaling pathway - cell viability counter screen (AID 1159520; active = well fitted curve in the direction sought with a large enough effect in the repeat runs; an effect the other way counts as inactive or inconclusive)
How it was run: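 Cytotoxicity was read from cellular ATP (CellTiter-Glo luminescence) after 16 hr at 37 C with 1 uM doxycycline induction. The inducer was added 2 hr after compound transfer to Tet-on ROR gamma CHO cells.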

[15] = qHTS assay to identify small molecule agonists of the AP-1 signaling pathway - cell viability counter screen (AID 1159525); also: nearly all actives have a fitted effect of over 55% in size
How it was run: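 Luminescent ATP readout (Cell Titer Glo, 30 min RT), normalised to DMSO and tetra n-octyl ammonium bromide controls. Cells were ME-180 AP-1-bla in 0.5% dialyzed FBS Opti-MEM, with a 5 h, 37 °C compound exposure.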

[16] = qHTS assay to identify small molecule agonists of the AP-1 signaling pathway (AID 1159526); also: % is scaled to controls: 0 for no effect and ±100 for the full control effect
[17] = molecular target: Retinoic acid receptor RXR-alpha (Homo sapiens) (UniProt P19793); experiment: qHTS assay to identify small molecule agonists of the RXR signaling pathway (AID 1159527); also: % is scaled to controls: 0 for no effect and ±100 for the full control effect; nearly all actives have a fitted effect of over 35% in size
Sequence of Retinoic acid receptor RXR-alpha (Homo sapiens) (P19793 whole entry, looked up): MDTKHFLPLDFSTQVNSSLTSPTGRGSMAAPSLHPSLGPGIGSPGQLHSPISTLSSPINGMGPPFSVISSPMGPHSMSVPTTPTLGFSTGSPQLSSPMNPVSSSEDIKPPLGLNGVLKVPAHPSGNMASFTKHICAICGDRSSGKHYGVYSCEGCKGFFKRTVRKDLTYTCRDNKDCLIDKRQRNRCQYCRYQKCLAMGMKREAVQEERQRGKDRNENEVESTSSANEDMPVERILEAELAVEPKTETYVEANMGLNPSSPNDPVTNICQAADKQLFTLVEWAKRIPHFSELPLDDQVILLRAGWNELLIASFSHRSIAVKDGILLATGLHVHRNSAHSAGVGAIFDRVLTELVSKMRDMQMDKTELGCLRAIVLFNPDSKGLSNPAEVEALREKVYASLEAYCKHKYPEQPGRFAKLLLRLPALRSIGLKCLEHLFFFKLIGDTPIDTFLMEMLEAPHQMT
How it was run: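 GeneBLAzer RXR-alpha-UAS-bla HEK 293T cells in 2% charcoal-stripped FBS medium were exposed to compounds for 16 hr at 37 C in agonist mode. Beta-lactamase reporter read as 460/530 nm FRET ratio after 2 hr substrate loading.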

[18] = molecular target: Vitamin D3 receptor (Homo sapiens) (UniProt P11473); experiment: qHTS assay to identify small molecule antagonists of the vitamin D receptor (VDR) signaling pathway (AID 743223; active = well fitted inhibition curve with a large enough effect in the signal ratio in the repeat runs, not every such curve was filed as active; the % refers to the signal ratio; also: % is scaled to controls: 0 for no effect and ±100 for the full control effect)
How it was run: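 VDR-bla cells were treated with compound plus 3 nM final 1alpha,25-dihydroxyvitamin D3 for 16 h at 37C. Beta-lactamase reporter read by B/G FRET substrate fluorescence after 2 h at room temperature. qHTS format.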

[19] = qHTS assay to identify small molecule agonists of the farnesoid-X-receptor (FXR) signaling pathway - cell viability counter screen (AID 743218; active = well fitted curve in the direction sought with a large enough effect in the repeat runs; an effect the other way counts as inactive or inconclusive; also: % is scaled to controls: 0 for no effect and ±100 for the full control effect; nearly all actives have a fitted effect of over 45% in size)
How it was run: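 FXR-UAS-bla HEK 293T cells, plated 5 h at 37 C, were exposed to compounds for 16 h at 37 C. CellTiter-Glo was then added to the same wells as the bla readout; luminescence read after 30 min at room temperature.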

[20] = molecular target: Nuclear receptor ROR-gamma (Homo sapiens) (UniProt P51449); experiment: qHTS assay to identify small molecule antagonists of the retinoid-related orphan receptor gamma (ROR-gamma) signaling pathway (AID 1159521; active = well fitted curve in the direction sought with a large enough effect in the repeat runs; an effect the other way counts as inactive or inconclusive)
How it was run: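 Tet-on ROR-gamma CHO cells with ROR response element-luciferase reporter; compounds added 2 hr before 1 uM doxycycline induction, then 16 hr at 37 C. Antagonism scored as decreased ONE-Glo luminescence.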

COC(=O)Nc1ccc(Cl)c(Cl)c1
inactive: outcome [1] | outcome [2] | outcome [3] | outcome [4] | outcome [5] | outcome [6] | outcome [7] | outcome [8] | outcome [9] | outcome [10] | outcome [11] | outcome [12] | outcome [13] | outcome [14] | outcome [15] | outcome [16] | Potency [17]

CC(C)C[C@@H](N)C(=O)O
inactive: outcome [2] | outcome [3] | outcome [4] | outcome [5] | outcome [6] | outcome [7] | outcome [8] | outcome [18] | outcome [9] | outcome [10] | outcome [11] | outcome [12] | outcome [13] | activity, negative = cytotoxicity [14] 3.47% [at 19 µM] | viability change, negative = cytotoxic [15] -0.425% [at 15.8 µM] | activation [16] -5.77% [at 15.8 µM] | activation [17] 4.08% [at 15.8 µM]

NC(=O)NC1N=C([O][Al])NC1=O (stereo unspecified)
inactive: outcome [1] | outcome [3] | outcome [5] | outcome [19] | outcome [6] | outcome [7] | outcome [9] | outcome [10] | outcome [11] | outcome [12] | outcome [13] | outcome [14] | outcome [15] | outcome [16] | Potency [17]

C[N+]12CCC(CC1)C(OC(=O)C(O)(c1ccccc1)c1ccccc1)C2 (stereo unspecified)
inactive: outcome [5] | outcome [7] | outcome [8] | outcome [18] | outcome [9] | outcome [10] | outcome [11] | outcome [12] | outcome [13] | outcome [14] | outcome [15] | outcome [16] | Potency [17]

CCOC(=O)C1=NOC(c2ccccc2)(c2ccccc2)C1
inactive: outcome [1] | outcome [2] | outcome [3] | outcome [5] | outcome [6] | outcome [7] | outcome [8] | outcome [18] | outcome [9] | outcome [10] | outcome [11] | outcome [12] | outcome [13] | outcome [14] | outcome [15] | outcome [16] | Potency [17]

CCOc1c(N2CCOCC2)cnn(C)c1=O
inactive: outcome [1] | outcome [2] | outcome [3] | outcome [4] | outcome [7] | outcome [8] | outcome [18] | outcome [9] | outcome [10] | outcome [11] | outcome [12] | outcome [13] | outcome [14] | outcome [15] | outcome [16] | Potency [17]

C[N+]1(CC2COC(c3ccccc3)(c3ccccc3)O2)CCCCC1 (stereo unspecified)
inactive: outcome [1] | outcome [2] | outcome [3] | outcome [4] | outcome [5] | outcome [6] | outcome [7] | outcome [9] | outcome [10] | outcome [11] | outcome [12] | outcome [13] | activity, negative = cytotoxicity [14] -0.623% [at 19 µM] | viability change, negative = cytotoxic [15] 0.502% [at 15.8 µM] | activation [16] -1.1% [at 15.8 µM] | activation [17] -0.901% [at 15.8 µM]

C[N+]1(C)[C@@H]2CC(OC(=O)[C@H](CO)c3ccccc3)C[C@H]1[C@@H]1O[C@@H]12 (stereo partly specified)
inactive: outcome [3] | outcome [19] | outcome [7] | outcome [8] | outcome [18] | outcome [9] | outcome [10] | outcome [11] | outcome [12] | outcome [13] | outcome [14] | Potency [20] | outcome [15] | outcome [16] | Potency [17]

CC(=O)C1CCCCC1=O (stereo unspecified)
inactive: outcome [2] | outcome [3] | outcome [4] | outcome [5] | outcome [19] | outcome [6] | outcome [7] | outcome [8] | outcome [18] | outcome [9] | outcome [11] | outcome [12] | outcome [13] | outcome [14] | outcome [15] | outcome [16] | Potency [17]

CN1[C@@H]2CC[C@H]1CC(OC(=O)C(O)c1ccccc1)C2 (stereo partly specified)
inactive: outcome [1] | outcome [2] | outcome [3] | outcome [7] | outcome [8] | outcome [18] | outcome [9] | outcome [10] | outcome [11] | outcome [12] | outcome [13] | outcome [14] | outcome [15] | outcome [16] | Potency [17]

O=S(=O)(O)c1cc(O)c(O)c(S(=O)(=O)O)c1
inactive: outcome [1] | outcome [2] | outcome [3] | outcome [5] | outcome [19] | outcome [6] | outcome [8] | outcome [9] | outcome [11] | outcome [12] | outcome [13] | outcome [14] | outcome [15] | outcome [16] | Potency [17]

O=C(O)c1cc(C(=O)O)cc(C(=O)O)c1
inactive: outcome [1] | outcome [2] | outcome [3] | outcome [4] | outcome [19] | outcome [7] | outcome [8] | outcome [18] | outcome [9] | outcome [10] | outcome [11] | outcome [12] | outcome [13] | outcome [14] | outcome [15] | outcome [16] | Potency [17]

Clc1cc(Cl)cc(Cl)c1
inactive: outcome [2] | outcome [4] | outcome [19] | outcome [8] | outcome [18] | outcome [9] | outcome [10] | outcome [11] | outcome [12] | outcome [13] | outcome [14] | outcome [15] | outcome [16] | Potency [17]

CCOC(=O)c1cnc2c(cnn2CC)c1NN=C(C)C
inactive: outcome [1] | outcome [2] | outcome [3] | outcome [7] | outcome [8] | outcome [18] | outcome [9] | outcome [10] | outcome [11] | outcome [12] | outcome [13] | outcome [14] | outcome [15] | outcome [16] | Potency [17]

CCCCCCCCCCCCCCC(=O)O
inactive: outcome [4] | outcome [19] | outcome [18] | outcome [9] | outcome [10] | outcome [11] | outcome [12] | outcome [13] | outcome [14] | outcome [15] | outcome [16] | Potency [17]

CC(C)(CCC(=O)O)C(=O)O
inactive: outcome [1] | outcome [3] | outcome [7] | outcome [8] | outcome [18] | outcome [9] | outcome [10] | outcome [11] | outcome [12] | outcome [13] | outcome [14] | outcome [15] | outcome [16] | Potency [17]

Cc1nc(C2CCCCC2)c(-c2ccc(S(N)(=O)=O)c(F)c2)o1
inactive: outcome [1] | outcome [3] | outcome [5] | outcome [19] | outcome [6] | outcome [8] | outcome [18] | outcome [9] | outcome [10] | outcome [11] | outcome [12] | outcome [13] | outcome [14] | outcome [15] | outcome [16] | Potency [17]
